{"source": "paper PMC4336329", "about": "(PLoS ONE, 2015)", "note": "About 2,200 (0.71%) of roughly 310,000 compounds showed an effect of 50% or more. The effect is printed as a negative number. The sample as a whole holds a higher share of strong results than the screen did.", "data": [{"target": "human ether-à-go-go-related gene (hERG) potassium channel (human, UniProt Q12809)", "sequence (Q12809 whole entry, looked up)": "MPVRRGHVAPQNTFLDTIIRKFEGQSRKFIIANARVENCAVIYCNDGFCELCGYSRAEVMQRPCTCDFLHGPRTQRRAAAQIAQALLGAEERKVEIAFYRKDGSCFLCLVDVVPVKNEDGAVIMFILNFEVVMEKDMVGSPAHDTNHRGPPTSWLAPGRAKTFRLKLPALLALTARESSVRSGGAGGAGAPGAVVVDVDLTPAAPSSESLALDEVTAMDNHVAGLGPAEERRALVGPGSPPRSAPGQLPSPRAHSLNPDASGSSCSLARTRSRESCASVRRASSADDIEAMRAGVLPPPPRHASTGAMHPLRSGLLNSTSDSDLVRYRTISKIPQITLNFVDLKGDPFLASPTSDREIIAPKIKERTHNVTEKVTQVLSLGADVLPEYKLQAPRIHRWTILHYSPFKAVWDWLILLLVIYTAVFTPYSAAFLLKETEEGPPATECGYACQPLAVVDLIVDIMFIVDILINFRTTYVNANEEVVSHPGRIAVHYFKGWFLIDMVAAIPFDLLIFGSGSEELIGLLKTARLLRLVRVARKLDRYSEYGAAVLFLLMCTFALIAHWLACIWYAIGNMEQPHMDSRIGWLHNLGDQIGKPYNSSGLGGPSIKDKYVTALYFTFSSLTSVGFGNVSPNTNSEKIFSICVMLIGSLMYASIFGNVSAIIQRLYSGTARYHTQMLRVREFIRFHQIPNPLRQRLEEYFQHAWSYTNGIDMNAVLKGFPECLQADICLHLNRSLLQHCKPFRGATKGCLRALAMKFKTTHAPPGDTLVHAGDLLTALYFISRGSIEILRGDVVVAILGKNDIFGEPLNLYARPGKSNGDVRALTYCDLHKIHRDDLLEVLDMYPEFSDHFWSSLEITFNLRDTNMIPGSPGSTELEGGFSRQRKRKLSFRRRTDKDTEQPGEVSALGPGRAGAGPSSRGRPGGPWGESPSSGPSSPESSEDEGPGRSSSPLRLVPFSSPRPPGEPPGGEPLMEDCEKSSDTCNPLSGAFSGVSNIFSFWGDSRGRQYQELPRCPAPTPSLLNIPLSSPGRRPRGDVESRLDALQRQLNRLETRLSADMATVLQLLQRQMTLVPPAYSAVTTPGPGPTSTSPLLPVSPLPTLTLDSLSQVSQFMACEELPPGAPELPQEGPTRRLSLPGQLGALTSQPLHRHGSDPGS", "test": "primary screen, population patch clamp on CHO cells stably expressing hERG; higher = less effect of the substance", "description": "Briefly, Chinese hamster ovary (CHO) cells stably expressing the hERG channel were dislodged from tissue culture flasks and dispensed into PPC plates. […] During the recording, background leak currents were estimated by a 100 ms step to -80 mV from an initial holding potential of -70 mV and subtracted from the subsequent current measurement. The campaign was conducted in two phases using slight differences in recording protocol. In the first phase, the initial voltage pulse used a 100 ms step to -30 mV from a holding potential of -70 mV, a 2 s conditioning step to +25 mV, and a 2 s test step to -30 mV. During the second phase of the screen, the potential during the conditioning step was raised to +45 mV. In both phases of the campaign, a secondary voltage pulse was applied using the same parameters as the second phase initial pulse. The initial and secondary pulses were applied in the absence of compound, and upon application of 1 μM and 10 μM test concentrations. Small molecule effects on hERG current density were quantified by […].", "units": {"hERG current change (%, negative = inhibition) at 1uM": "%"}, "values": [{"smiles": "Cc1nn(C)c(Cl)c1CN1CCC(CO)(CCOc2ccccc2)CC1", "hERG current change (%, negative = inhibition) at 1uM": -12.9}, {"smiles": "CCN(CC)/C(N)=N/c1nc(C)cc(C)n1", "hERG current change (%, negative = inhibition) at 1uM": 3.23}, {"smiles": "Cc1cccn2c(=O)nc(SCC(=O)NCc3ccc4c(c3)OCO4)nc12", "hERG current change (%, negative = inhibition) at 1uM": -1.11}, {"smiles": "COc1cc(CN2CCC(C)CC2)ccc1OCc1ccccc1.O=C(O)C(=O)O", "hERG current change (%, negative = inhibition) at 1uM": -3.21}, {"smiles": "COc1cc(C(=O)N(C)CC2CCN(CCc3cccc(C(F)(F)F)c3)CC2)ccc1C", "hERG current change (%, negative = inhibition) at 1uM": -63.8}, {"smiles": "c1ccc(C(c2nnnn2Cc2ccco2)N2CCN(c3nc4ccccc4s3)CC2)cc1", "note": "(stereo not drawn)", "hERG current change (%, negative = inhibition) at 1uM": 8.1}, {"smiles": "C[C@@H](C(=O)NCc1c(F)cccc1Cl)N1C(=O)N2CCc3c([nH]c4ccccc34)[C@@]2(C)C1=O", "hERG current change (%, negative = inhibition) at 1uM": 4.12}, {"smiles": "CN1CCN(CCc2nc3cc(NC(=O)COc4ccc(Cl)cc4)ccc3n2C)CC1", "hERG current change (%, negative = inhibition) at 1uM": -7.52}, {"smiles": "C#CC1CN(Cc2ccccc2)CC(C#C)N1C.Cl", "note": "(stereo not drawn)", "hERG current change (%, negative = inhibition) at 1uM": 15.1}, {"smiles": "O=C(Oc1ccc2c(c1)CCC2)N1CCOCC1", "hERG current change (%, negative = inhibition) at 1uM": 11.3}, {"smiles": "COc1ccc(CCN(C)Cc2ccc(OC)c(OCc3ccccc3)c2)cc1OC", "hERG current change (%, negative = inhibition) at 1uM": -77}, {"smiles": "C=CCc1cccc2cc(C(=O)Nc3ccc(F)cc3)c(=O)oc12", "hERG current change (%, negative = inhibition) at 1uM": 6.28}, {"smiles": "COc1ccc2[nH]c(C(=O)O)c(CCNC(=O)/C=C/c3ccc(O)c(OC)c3)c2c1", "hERG current change (%, negative = inhibition) at 1uM": 13.1}, {"smiles": "Cc1cc(-c2nn(-c3ccccc3F)cc2CN2CCN(c3ccccn3)CC2)c(C)s1", "hERG current change (%, negative = inhibition) at 1uM": 10.2}, {"smiles": "CCCN1C(=O)c2ccc(C(=O)Nc3ccccc3C(=O)O)cc2C1=O", "hERG current change (%, negative = inhibition) at 1uM": 18}, {"smiles": "C/C(=N/NC(=O)c1cccnc1)C1=C(O)CC(C)(C)CC1=O", "hERG current change (%, negative = inhibition) at 1uM": 18.4}, {"smiles": "O=C(c1ccc(-c2ccc([N+](=O)[O-])cc2)o1)N1CCCCC1", "hERG current change (%, negative = inhibition) at 1uM": -10.5}, {"smiles": "COc1ccc(N2CCN(C(=O)c3ccc(C)cc3)CC2)c([N+](=O)[O-])c1", "hERG current change (%, negative = inhibition) at 1uM": -29.7}, {"smiles": "CCN(CC)CC(=O)N1CCCC(C(=O)c2ccccc2OC)C1", "note": "(stereo not drawn)", "hERG current change (%, negative = inhibition) at 1uM": 6.77}, {"smiles": "COc1cccc(CN2CCN(CCCc3ccccc3)C(CCO)C2)c1O", "note": "(stereo not drawn)", "hERG current change (%, negative = inhibition) at 1uM": -41.8}, {"smiles": "NS(=O)(=O)c1ccc(NC(=O)CSc2nc(Nc3ccccc3)nc(N3CCOCC3)n2)cc1", "hERG current change (%, negative = inhibition) at 1uM": 24.9}, {"smiles": "O=C(NCCc1ccccc1)C1CCC(=O)N(Cc2ccc(Cl)cc2)C1", "note": "(stereo not drawn)", "hERG current change (%, negative = inhibition) at 1uM": 5.85}, {"smiles": "O=C1/C(=C/c2cccc(Cl)c2)CSc2sccc21", "hERG current change (%, negative = inhibition) at 1uM": 16}, {"smiles": "O=C(Cc1ccccc1)N1CCN(c2ccc([N+](=O)[O-])cc2)CC1", "hERG current change (%, negative = inhibition) at 1uM": -36.4}, {"smiles": "Cc1cccn2c(=O)c3cc(C(=O)NC4CCCC4)c(=N)n(C4CCCCC4)c3nc12", "hERG current change (%, negative = inhibition) at 1uM": -81.9}, {"smiles": "CCOC(=O)C1CCCCN1C(=O)CCc1c(C)nc2cc(-c3ccccc3)nn2c1C", "note": "(stereo not drawn)", "hERG current change (%, negative = inhibition) at 1uM": -14}, {"smiles": "O=C(O)CCn1nnc(-c2ccccc2)n1", "hERG current change (%, negative = inhibition) at 1uM": 10.7}, {"smiles": "O=C(NCCN1CCN(C(=O)c2ccc([N+](=O)[O-])cc2)CC1)C(=O)Nc1ccc(F)cc1", "hERG current change (%, negative = inhibition) at 1uM": -84.3}, {"smiles": "CCSc1nnc(NC(=O)Nc2cccc(C)c2)s1", "hERG current change (%, negative = inhibition) at 1uM": 12.2}, {"smiles": "CCc1ccc(CN2CCC(n3nccc3NC(=O)c3ccccc3)CC2)o1", "hERG current change (%, negative = inhibition) at 1uM": -6.11}, {"smiles": "CC(=O)c1cccc(NC(=O)/C(=C/c2ccco2)NC(=O)c2ccco2)c1", "hERG current change (%, negative = inhibition) at 1uM": 10.1}, {"smiles": "Cc1ccc(-n2c(SCC(=O)NCC3CCCO3)nc3c(c2=O)SCC3)cc1", "note": "(stereo not drawn)", "hERG current change (%, negative = inhibition) at 1uM": 2.53}, {"smiles": "COc1cccc(CC2(CO)CCCN(Cc3ccc(CN4CCCCC4)s3)C2)c1", "note": "(stereo not drawn)", "hERG current change (%, negative = inhibition) at 1uM": 0.717}, {"smiles": "CCOC(=O)C1CCN(CC(=O)c2c(C)[nH]c3cc(C)ccc23)CC1", "hERG current change (%, negative = inhibition) at 1uM": -26.8}, {"smiles": "CCN1CCCC(OC(=O)C(c2ccccc2)c2ccccc2)C1.Cl", "note": "(stereo not drawn)", "hERG current change (%, negative = inhibition) at 1uM": -53}, {"smiles": "CC1CCN(CCCCOc2ccc(Br)cc2)CC1", "hERG current change (%, negative = inhibition) at 1uM": -30.4}, {"smiles": "Cc1ccc(Cn2c(SCC(C)C)nc3c2c(=O)[nH]c(=O)n3C)cc1", "hERG current change (%, negative = inhibition) at 1uM": 9.48}, {"smiles": "O=C(Oc1ccc(C(=S)N2CCOCC2)cc1)c1ccccc1[N+](=O)[O-]", "hERG current change (%, negative = inhibition) at 1uM": 21.2}, {"smiles": "CN1CCN(C(=O)/C(=C/c2cccs2)NC(=O)c2ccco2)CC1", "hERG current change (%, negative = inhibition) at 1uM": -62.1}, {"smiles": "Cc1cc(=O)[nH]c(N/N=C/c2c[nH]c3ccccc23)n1", "hERG current change (%, negative = inhibition) at 1uM": 9.01}, {"smiles": "CN(C)CCN(Cc1ccc(Cl)cc1)c1ccccn1.Cl", "hERG current change (%, negative = inhibition) at 1uM": -57.1}, {"smiles": "CN(C)c1ccc(/C=N/NC(=O)C(O)(c2ccccc2)c2ccccc2)o1", "hERG current change (%, negative = inhibition) at 1uM": -5.86}]}]}
